High-throughput results deposited in PubChem BioAssay by Corson Lab, School of Medicine, Indiana University.
This is one part of a sample in which hits are shown more often than they occur.
FECH block – human FECH heme synthesis enzyme inhibition; P22830; purified FECH, Ni-mesoporphyrin absorbance 550 nm; AID 1671448; hit rate 3.3% among 20,000; calls only at 10 µM (by protocol);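 active = enzyme reaction rate more than 3 SD below the solvent-only control wells on the same plate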;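 also: lower slope than DMSO wells means FECH inhibition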
Target sequence (P22830 whole entry, looked up): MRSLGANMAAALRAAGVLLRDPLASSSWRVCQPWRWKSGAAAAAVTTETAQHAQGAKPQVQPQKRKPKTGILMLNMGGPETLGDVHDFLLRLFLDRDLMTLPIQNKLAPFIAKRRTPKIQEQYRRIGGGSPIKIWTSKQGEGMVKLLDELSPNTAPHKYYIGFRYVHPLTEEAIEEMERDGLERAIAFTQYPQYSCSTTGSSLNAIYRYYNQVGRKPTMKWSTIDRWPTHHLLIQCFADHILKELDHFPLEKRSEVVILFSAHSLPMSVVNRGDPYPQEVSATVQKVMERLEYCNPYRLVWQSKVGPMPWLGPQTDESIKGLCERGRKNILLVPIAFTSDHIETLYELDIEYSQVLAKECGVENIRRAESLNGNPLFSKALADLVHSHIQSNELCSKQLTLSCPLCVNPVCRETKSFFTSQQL
Large screens that a line does not name were inactive.

CCN1CCCC1Cn1c(=O)n(C2C=CCCC2)c2cc(C(=O)O)ccc21 (stereo not drawn)	none
Cc1ccc(-c2nc(C)cc(OCC(=O)Nc3ccc(C)c(F)c3)n2)cc1	FECH block active
COC(=O)c1ccc(NC(=O)c2nc3ccccc3n(C)c2=O)cc1	none
CSc1nc(NCCN2CCOCC2)c(C#N)c(-c2ccccc2)n1	none
O=C(CN1C(=O)C2CCCCN2C(=O)c2ccccc21)N1CCN(Cc2ccccc2)CC1 (stereo not drawn)	none
CN1CCCn2nc(C(=O)NCc3ccccc3-n3ccnc3)cc2C1	none
Cn1c(=O)c(C(=O)NCc2ccc(F)cc2)nc2ccccc21	none
CCc1cc(CN(C)C(=O)c2cnon2)on1	none
COc1ccc(NC(=O)COc2cc(C)nc(-c3ccc(C)cc3)n2)cc1OC	none
COc1ccc(OC)c(NC(=O)CN2CCCN(Cc3ccccc3)S2(=O)=O)c1	none
Cc1ccc(NS(=O)(=O)c2ccc3c(c2)CCN3C(=O)CCC(=O)N2CCOCC2)cc1Cl	none
O=C(CN1CCN(Cc2ccc(F)cc2Cl)S1(=O)=O)Nc1cccc(F)c1	none
CC1CCN(c2nc(Nc3cccc(F)c3)c3cnn(-c4ccccc4)c3n2)CC1	none
CCc1c(C)nc2ncnn2c1Sc1ccc(NC(=O)Nc2ccc3c(c2)OCCO3)cc1	FECH block active
CCCc1c(C)nc2ncnn2c1Sc1ccc(NC(=O)Nc2cccc(C(F)(F)F)c2)cc1	none
Cc1ccc(N(Cc2nc3nc(C)cc(C)n3n2)S(=O)(=O)c2ccc(Cl)cc2)cc1	FECH block active
COc1ccc(Nc2cc(C)nc(Nc3ccc(NC(=O)CCC4CCCC4)cc3)n2)cc1	none
CCOc1ccc(NC(=O)CN2CCCN(Cc3cccc(F)c3)S2(=O)=O)cc1	none
CCc1ccc2c(c1)-c1ccccc1S(=O)(=O)N2CC(=O)N1CCN(C)CC1	FECH block active
CCC(=O)Nc1nc2n(n1)C(c1ccc(Cl)cc1)C=C(c1ccccc1)N2 (stereo not drawn)	none
COc1ccc(NC(=O)CN2CCN(Cc3ccccc3Cl)S2(=O)=O)cc1OC	none
Cc1ccc(CNC(=O)Cn2c(C(=O)OC(C)C)cc3ccsc32)cc1	none
CC(C)n1cnc2nc(CSc3ccccc3NC(=O)COc3ccccc3F)cc(=O)n21	FECH block active
CC(=O)c1cc(C(=O)N2CCC(n3cc(C(C)(C)O)nn3)CC2)cs1	none
Cc1cccc(C)c1NCc1cc(=O)n2[nH]c(-c3ccc(C(C)(C)C)cc3)nc2n1	FECH block active
Cc1ccc(S(=O)(=O)N(Cc2nc3nc(C)cc(C)n3n2)c2ccccc2)cc1	none
Cc1ccc(NCc2cc(=O)n3[nH]c(-c4ccc(C(C)(C)C)cc4)nc3n2)c(C)c1	FECH block active
Cc1ccc(Cl)c(CN2CCC(Cc3nnc(CO)n3C)CC2)c1F	FECH block active
Cc1ccc(N2CC(NC(=O)Cc3ccccc3)CC2=O)cc1 (stereo not drawn)	none
Cc1cccc(-n2c(CN3CCN(S(=O)(=O)c4cccc(Cl)c4C)CC3)nc3cccnc32)c1	none
Cc1cccc(NC(=O)CN2CCN(Cc3ccc(F)cc3Cl)S2(=O)=O)c1	FECH block active
CCC1=C(c2ccc(OC)cc2)S(=O)(=O)N(CC(=O)Nc2ccc(F)cc2F)C1=O	none
CC(=O)N1c2ccc(S(=O)(=O)N3CCCCC3)cc2CC1C(=O)Nc1ccncc1 (stereo not drawn)	none
COc1ccc(CNc2nc3nc(CNc4cccc(Cl)c4)cc(=O)n3[nH]2)cc1	none
COc1ccc(CN2CCCC2)cc1Oc1ccnc2ccccc12	none
COC(=O)c1sccc1S(N)(=O)=O	none
CSc1nnc(CC2CCN(Cc3cc(C(C)(C)C)n[nH]3)CC2)n1C	none
CCN(CC1CCOCC1)C(=O)c1ccc(CC2CCCNC2)cc1 (stereo not drawn)	none
Cc1nc(C(C)C)cc(N2CCCC(OCc3ccccn3)C2)n1 (stereo not drawn)	none
COc1ncccc1-c1ccc(OCC(N)=O)c(C)c1	none
COc1ccccc1-n1nc(C(C)C)nc1CCc1cccnc1	none
Cc1ccccc1NC(=O)CC(=O)NCc1cc(F)ccc1F	none
Cc1cccc(CN2CCN(CC(=O)Nc3c(C)cc(C)cc3C)S2(=O)=O)c1	none
COc1cc(OC)cc(C(=O)Nc2cc(C)nn2-c2ncnc3c2cnn3-c2cccc(C)c2C)c1	none
CCc1ccc2c(c1)-c1ccccc1S(=O)(=O)N2CC(=O)NCc1cccnc1	FECH block active
COc1ccccc1-n1nc(C(C)C)nc1Cc1cc(C)no1	none
COc1ccc(C2C=C(c3ccccc3)Nc3nc(NC(=O)c4ccc(Cl)cc4)nn32)cc1 (stereo not drawn)	none
CC(C)Cn1c(CNS(C)(=O)=O)nc2cccnc21	FECH block active
COCCn1c(CNC(=O)c2ccccc2Cl)nc2cccnc21	none
Cc1ccc(CNC(=O)CN2CCCN(Cc3cccc(C)c3)S2(=O)=O)cc1	none
Nc1nc(NCc2cccc(-n3cccn3)c2)cc(N2CCOCC2)n1	none
Cc1ccccc1CN1CC(=O)N(Cc2cccc(C(F)(F)F)c2)c2ccccc2S1(=O)=O	none
c1ccc(Nc2nc(N3CCN(c4ccccc4)CC3)nc3c2cnn3-c2ccccc2)cc1	none
CCN1CCN(C(=O)CN2C(=O)C3CCCCN3c3ccc(C(=O)N(C)C)cc32)CC1 (stereo not drawn)	none
Cc1ccc(C(C)NC(=O)CN2CCC(O)(Cn3ccnc3)CC2)cc1 (stereo not drawn)	none
O=C(c1ccc(-n2ccc(-c3cccnc3)n2)cc1)C1CC1	none
CCc1c(C)nc2ncnn2c1Sc1ccc(NC(=O)Nc2cc(F)ccc2F)cc1	none
O=S(=O)(NCc1ccccc1)NC1CCN(c2cnccn2)CC1	none
COc1ccc(C(=O)Nc2ccccc2SCc2cc(=O)n3c(ncn3C(C)C)n2)cc1OC	none
CCOC(=O)c1cc2ccsc2n1CC(=O)Nc1c(C)cc(C)cc1C	FECH block active
CN1CCn2nc(C(=O)N(C)CCn3ccc4ccccc43)cc2C1	none
Cc1cc(C)cc(Oc2cc(SCC(=O)Nc3ccc(F)cc3Cl)ncn2)c1	FECH block active
O=C(NCC1CCCO1)C1CCN(c2ccc(-c3ccc(F)cc3)nn2)CC1 (stereo not drawn)	none
Cc1ccc(NS(=O)(=O)c2ccc(N)c(S(N)(=O)=O)c2)cc1Cl	none
COc1ccc(OC)c(NC(=O)CN2CCCN(Cc3cccc(C)c3)S2(=O)=O)c1	FECH block active
COc1ncc(-c2ccc(O)cc2)c(OC)n1	none
Cc1ccc(NC(=O)CN2CCN(Cc3ccc(F)cc3Cl)S2(=O)=O)c(Cl)c1	none
CCN(CC)Cc1cnc2c(C(=O)Nc3cccc4ncccc34)cnn2c1	none
CCc1ccc2c(c1)-c1ccccc1S(=O)(=O)N2CC(=O)NCCSC1CCCCC1	none
CCc1ccccc1NCc1nc2nc(C)c(Cc3ccc(Cl)cc3)c(=O)n2[nH]1	FECH block active
CCCNC(=O)c1ccc(Cn2c(=O)c3cc(OC)c(OC)cc3n(CC(=O)NC(C)CC)c2=O)cc1 (stereo not drawn)	none
Cc1nnc(SCCCNC(=O)CCC(F)(F)F)s1	none
CCOc1cccc(CN2CCC(Cc3nnc(SC)n3C)CC2)c1O	none
Cc1cc(=O)c(C(=O)N2CCC3(CCCN(CC(C)(C)C)C3=O)C2)c[nH]1 (stereo not drawn)	none
COc1ccccc1-n1nc(CC(C)C)nc1C(C)n1ccnc1 (stereo not drawn)	FECH block active
COC(=O)CC1=CC(=O)N(CC(=O)Nc2cccc(Br)c2)c2ccccc2N1	none
COc1cc2c(=O)n(Cc3ccc(C(=O)NC4CCCC4)cc3)c(=O)n(CC(N)=O)c2cc1OC	none
CC1CCN(Cc2cc(=O)n3[nH]c(NCc4ccc(Cl)cc4)nc3n2)CC1	none
Cc1cccc(C)c1C(=O)N1CC[C@@](C)(O)[C@@H](Cc2ccccc2)C1	FECH block active
